The values below come from paper PMC4552634, “A New Set of Chemical Starting Points with Plasmodium falciparum Transmission-Blocking Potential for Antimalarial Drug Discovery” (PLoS ONE, 2015).

This assay relates to P. falciparum stage V gametocytes. More on the design: BacTiter-Glo ATP luminescence viability of purified stage V gametocytes in 384-well plates, per cent inhibition versus DMSO. Conditions: 48 h, 5 µM, inhibitor.

Where two headings read alike, the source gives them in different places. Hit rate of the full screen: of about 13,000 compounds, about 3,200 (25%) showed an effect of 50% or more. Some of the results follow.

A word on the % Inhibition: it is the change of the read-out against control, counted positive when it falls. Consider `Cc1ccc(N2C(=O)C3C(C2=O)C2(c4ccccc4)C(=O)C3(c3ccccc3)C(c3ccccc3)=C2c2ccccc2)cc1` (stereo not drawn) [TCMDC-124241], for which the “% Inhibition” value came to -3.804%.

On to `COc1ccc([N+](=O)[O-])cc1N(Cc1ccccc1-c1ccccc1)S(=O)(=O)c1ccc(C(F)(F)F)cc1` [TCMDC-141595], for which the “% Inhibition” value was determined as -1.284%.

As to `CCNc1cc(C(=O)N[C@@H](Cc2ccccc2)[C@H](O)CNC23CC4CC(CC(C4)C2)C3)cc(N2CCCCS2(=O)=O)c1` [TCMDC-135352], the “% Inhibition” value is given as 40.45%. The same measure, in the same setting: the result for `Cc1ccccc1N1CCN(c2ccc(C(=O)Nc3ccccc3)cn2)CC1` [TCMDC-134582] reads 6.226%; that for `Cc1ccc(CNC(=O)[C@H](Cc2ccccc2)Nc2ccnc(NCC3CCCCC3)n2)cc1` [TCMDC-134709], -30.11%. As for `O=C(NCCCCN1CCCC2c3ccc(O)cc3CCC21)c1ccc(-c2ccccc2)cc1` (centres unmarked) [TCMDC-139084], the “% Inhibition” value (% Inhibition) is given as -62.82%. On to `CCOC(=O)c1cn(CC)c2cc(F)c(OC3CC4CCC3(C)C4(C)C)cc2c1=O` (centres unmarked) [TCMDC-124161], for which the “% Inhibition” value is listed as -18.01%. `NS(=O)(=O)c1cccc(-c2ccc3ncc(N4CCOCC4)nc3c2)c1` [TCMDC-134052]: the “% Inhibition” value turned out to be 73.87%. Still for that read-out and setting: the result for `O=S(=O)(Nc1cccc(CCN2CCCCC2CCN2CCCC2)c1)c1ccc(Oc2ccccc2)cc1` (stereo not drawn) [TCMDC-134094] reads 61.85%; that for `COc1ccc2nccc([C@@H](O)CN3CCC(NCCOc4cc(C(F)(F)F)ccc4F)CC3)c2c1` [TCMDC-140658], 14.45%; that for `CC(C)NCc1ccc(-c2cccc(NC(=O)c3ccc(C#N)cc3)c2)cc1` [TCMDC-132638], 83.96%. `Fc1ccc2cc(C=Cc3ccncc3)[nH]c2c1` [TCMDC-137494]: the “% Inhibition” value is -53.7%. On the same count and under the same terms, the result for `Cc1cc(NC(=O)c2ccsc2)ccc1OC1CCN(Cc2ccc(F)cc2)CC1` [TCMDC-133742] reads 4.453%; that for `COc1cc(F)c2ncc(Cl)c([C@@H](O)CN3CCC(NCc4ccc5c(n4)NC(=O)CO5)CC3)c2c1` [TCMDC-135488], 20.51%. On to `CC(N)(Cc1ccc(O)cc1)c1nn[nH]n1` (centres unmarked) [TCMDC-131387], for which the “% Inhibition” value is -7.705%. Consider `O=C(Nc1cccc(-c2csc(NC(=O)c3ccc4ccccc4c3)n2)c1)c1ccc2ccccc2c1` [TCMDC-124033], for which the “% Inhibition” value is recorded as -5.611%. The same measure, in the same setting: the result for `O=C(Nc1ccc(CN2CCOCC2)cc1)c1ccc(-c2ccc(Cl)cc2)o1` [TCMDC-124455] reads 70.13%. The same measure, in the same setting: the result for `COc1ccc(NC(=O)Nc2ccc(-c3ccc(-c4nc5cccc(C)c5[nH]4)s3)cc2)cc1` [TCMDC-133243] reads -2.294%. Take `CNC(=O)c1ccccc1Nc1nc(Nc2cccc(CS(C)(=O)=O)c2)ncc1C` [TCMDC-133809]: the “% Inhibition” value turned out to be 64.95%. Consider `Cc1cc(N(C)C)nc(Nc2ccc(NS(=O)(=O)c3ccccc3)cc2)n1` [TCMDC-124952], for which the “% Inhibition” value is given as 7.952%. As for `CCc1ccccc1N1CCN(CCCC(=O)c2ccc(NC(=O)c3ccc(Cl)cc3)cc2)CC1` [TCMDC-138230], the “% Inhibition” value is recorded as -10.32%. Same read-out and setting: the result for `C#CCN(Cc1ccc2nc(N)[nH]c(=O)c2c1)c1ccc(C(=O)N[C@@H](CCC(=O)O)C(=O)O)cc1` [TCMDC-131823] reads -7.091%. Take `O=C(c1cc(C(=O)Nc2ccccc2F)c(=O)n(-c2ccccc2F)c1)c1cc(Cl)ccc1O` [TCMDC-123625]: the “% Inhibition” value was 90.03%.

For the compound `CCN(CC)CCn1c(=N)n(CC(O)c2ccc(Cl)c(Cl)c2)c2ccccc21` (stereo not drawn) [TCMDC-124062], the “% Inhibition” value amounted to 86.67%. For the compound `CS(=O)(=O)Nc1ccc2c(C3CCN(CC4CCN(C(=O)/C=C/c5ccc(Cl)c(Cl)c5)CC4)CC3)c[nH]c2c1` [TCMDC-139959], the “% Inhibition” value was -60.99%. Consider `c1ccc(CCNc2nc(NCC(c3ccccc3)c3ccccc3)c3[nH]cnc3n2)cc1` [TCMDC-131858], for which the “% Inhibition” value amounted to -2.796%. `CCN(CC)c1ccc2nc(N)nc(N)c2c1Cl` [TCMDC-137857]: the “% Inhibition” value was -7.537%.

Consider `OCCN1CCN(C2Cc3ccc(F)cc3Sc3ccc(Cl)cc32)CC1` (centres unmarked) [TCMDC-123467], for which the “% Inhibition” value stood at 11.59%. On the same count and under the same terms, the result for `O=C(N[C@@H](Cc1ccccc1)C(=O)NC1CCCCCC1)c1ccc(O)c(-c2cccc(C(F)(F)F)c2)c1` [TCMDC-140813] reads 18.86%. Still for that read-out and setting: the result for `CCN(CCCN1CCCCC1)c1cc(C)nc(Nc2ccc(F)c(C(F)(F)F)c2)n1` [TCMDC-132433] reads 31.89%; that for `CCCCCCCN(Cc1ccc(OC(C)(C)C(=O)OCC)cc1)C(=O)Nc1ccccc1OC(F)(F)F` [TCMDC-131918], 45.53%. In the case of `CC[C@]1(C)C[C@@H](NC(=O)NC(=O)c2ccc(OC)cc2)[C@]2(C)[C@H](C)CC[C@]3(CCC(=O)[C@H]32)[C@@H](C)[C@@H]1OC(=O)NC(=O)c1ccc(OC)cc1` [TCMDC-139025], the “% Inhibition” value was 34.49%.

For the compound `OCc1c(Cl)cc(Cl)cc1CNCCCNc1nc2ccccc2[nH]1` [TCMDC-140012], the “% Inhibition” value is listed as -23.66%.

As for `COc1ccc(-c2csc(N(CCCN(C)C)C(=O)c3cc4c(C)nn(-c5ccccc5)c4s3)n2)cc1` [TCMDC-124034], the “% Inhibition” value is listed as 46.49%.

With `CC(=O)Nc1nc(C(=O)Nc2ccc(-c3cccc(-c4nc5c(C)cccc5[nH]4)c3)cc2)cs1` [TCMDC-137131], the “% Inhibition” value was determined as -2.039%. In the case of `Cc1cccc2[nH]c(-c3ccc(-c4cccc(NC(=O)Nc5ccc(F)c(F)c5F)c4)cc3)nc12` [TCMDC-133234], the “% Inhibition” value is recorded as -5.873%. The same measure, in the same setting: the result for `CC(C)N(Cc1cnc(N)c(C#N)n1)c1ccc(Cl)c(Cl)c1` [TCMDC-137676] reads 6.722%. The same measure, in the same setting: the result for `CC(C)CN(c1nc(C(=O)NNC(=O)[C@H](CC2CC2)NC(=O)c2cc3cc(OCCN(C)C)ccc3o2)cs1)C1CC1` [TCMDC-139231] reads -13.37%; that for `CN(Cc1cc(C(F)(F)F)cc(C(F)(F)F)c1)C(=O)C1CNCC1c1ccc(F)cc1` (centres unmarked) [TCMDC-137553], 10.31%; that for `COc1ccc2ncc(F)c(CCN3CCC(NCc4cc(Br)c5c(c4)OCCO5)CC3)c2n1` [TCMDC-136211], 30.05%.

For the compound `COc1ccc(C2C(C(=O)Nc3ccc(C)c(F)c3)c3cc(OC)c(OC)cc3C(=O)N2C)cc1` (stereo not drawn) [TCMDC-123594], the “% Inhibition” value is listed as -36.5%. On the same count and under the same terms, the result for `Cc1nc(N)nc(N)c1OCCCCOc1ccccc1` [TCMDC-131353] reads -22.41%. On the same count and under the same terms, the result for `CN(c1ccnc(Nc2ccc(CS(C)(=O)=O)cc2)n1)C1CCN(Cc2ccccc2)CC1` [TCMDC-134396] reads -3.005%; that for `COCCNC(=O)c1ccc(OC2CCN(Cc3ccc(F)c(F)c3)CC2)c(Cl)c1` [TCMDC-124653], 4.866%. Still for that read-out and setting: the result for `COc1ccc2nc(N(CCCn3ccnc3)C(=O)C=Cc3cccs3)sc2c1` [TCMDC-124926] reads -10.06%; that for `Cc1cccc(Nc2nc(C)cc(N3CCCN(CC4CCCCC4)CC3)n2)c1` [TCMDC-137025], -12.77%; that for `COc1ccc(Cl)cc1NC(=O)CN(C)C(=O)c1cnn(-c2ccccc2)n1` [TCMDC-125457], 95.1%.

As to `CNc1c2c(nc3ccc(NC(=O)CCCCCCc4ccccc4)cc13)CCCC2` [TCMDC-139066], the “% Inhibition” value came out at 79.48%. As for `O=C(Nc1ccc(Cn2nc(Cl)c(N3CCCNCC3)cc2=O)cc1)c1ccc(-c2ccccc2)cc1` [TCMDC-141693], the “% Inhibition” value was 29.71%. Turning to `Cc1ccc(F)c(C(=O)Nc2cccc(-c3nn4ccccc4c3-c3ccnc(Nc4cccc(F)c4)n3)c2)c1F` [TCMDC-135846], the “% Inhibition” value stood at -36.31%. Still for that read-out and setting: the result for `CCCCCCNC(=O)C(N)CCCC(N)C(=O)NCCCCCC` (centres unmarked) [TCMDC-131401] reads 16.24%; that for `CN1CCN(CCCNc2ncc3c(-c4ccc(NC(=O)Nc5cc(C(F)(F)F)ccc5F)c(F)c4)nn(C)c3n2)CC1` [TCMDC-141611], 81.4%.

Take `COC(=O)c1ccc(CC(C)NCC(O)c2ccc(C(O)CNC(C)Cc3ccc(C(=O)OC)cc3)cc2)cc1` (centres unmarked) [TCMDC-131545]: the “% Inhibition” value was 100.9%.

As for `NCCNc1ccc([N+](=O)[O-])cc1C(=O)Nc1cccc(C(F)(F)F)c1` [TCMDC-123677], the “% Inhibition” value is listed as 3.903%. Still for that read-out and setting: the result for `CCCNCc1ccc(-c2ccc(CN(CCOC)C(=O)c3ccc([N+](=O)[O-])c(C)c3)cc2)nc1` [TCMDC-141544] reads 54.62%; that for `O=C(Nc1ccc2c(c1)CCN2C1CCN(Cc2cccc(F)c2F)C1)c1ccco1` (centres unmarked) [TCMDC-135067], 14.1%. Same read-out and setting: the result for `CCc1ccc2c(c1O)CCN(C)C2Cc1ccccc1Cl` (stereo not drawn) [TCMDC-137165] reads 18.04%; that for `Cc1cc(C)c(NC(=O)NC2CCN(CCCCCNC(=O)/C=C/c3ccc(Cl)c(Cl)c3)C2)c(C)c1` (centres unmarked) [TCMDC-139529], 92.72%; that for `CC(C)Cc1cn(-c2nc(-c3nc4ccccc4[nH]3)cs2)c2ccncc12` [TCMDC-132419], 3.094%. Take `NCc1ccc(CNCc2cccc(-c3ccc(-c4nc5cc(C(F)(F)F)ccc5[nH]4)cc3)c2)cc1` [TCMDC-132811]: the “% Inhibition” value was found to be 93.89%. Same read-out and setting: the result for `O=C(Nc1ccc(-c2ccc(-c3nc4ccccc4[nH]3)s2)cc1)Nc1ccc(F)c(F)c1F` [TCMDC-133236] reads -3.503%; that for `CC[C@H]1CN2CC[C@H]1C[C@H]2[C@H](O)c1cc(/C=C/c2ccccc2)nc2ccc(OC)cc12` [TCMDC-141329], 62.86%; that for `Cc1ccc(Nc2nccc(NCC(O)c3cccc(C(F)(F)F)c3)n2)cc1` (centres unmarked) [TCMDC-136583], -0.2999%. On the same count and under the same terms, the result for `CCOc1ccc(C(=O)Nc2ccc(-c3nc4ccccc4[nH]3)cc2)cc1[N+](=O)[O-]` [TCMDC-125221] reads -12.2%; that for `NC(N)=NN=Cc1cc([N+](=O)[O-])ccc1Sc1ccccc1CO` [TCMDC-137883], 34.86%.

Regarding `COc1cc(Nc2nccc(N3CCC(NC(=O)Nc4cc(C)ccc4C)C3)n2)cc(OC)c1OC` (centres unmarked) [TCMDC-133626], the “% Inhibition” value is recorded as -44.43%. `CCN(CC)CCCNc1c2ccccc2nc2ccccc12.Cl` [TCMDC-125517]: the “% Inhibition” value stood at 76.48%. Same read-out and setting: the result for `CCc1cc(N2CCN(c3ccccc3F)CC2)nc(SCc2ccc(C(=O)NC3CC3)o2)n1` [TCMDC-124808] reads 29.7%.

For the compound `CCCCC(NCC)c1ccc(OCCOc2ccc(C(CCCC)NCC)cc2)cc1` (centres unmarked) [TCMDC-137612], the “% Inhibition” value amounted to 115.6%. The same measure, in the same setting: the result for `O=C(NCCCCCN1CCC(c2c[nH]c3ccccc23)CC1)Nc1cccc(Br)c1` [TCMDC-139116] reads -20.19%; that for `Cc1cccc2[nH]c(-c3ccc(-c4ccc(CNCCN5CCNCC5)cc4)s3)nc12` [TCMDC-132870], 77.87%.
